Some compounds were tested as several samples or in several runs, with calls that do not always agree. Calls of active or inactive are those of the source. How the source made its calls: active means hit-call score of the fitted dose curve at least 0.9, where 1 is the maximum; inactive means score below 0.9.
Assay: CCTE_Shafer_MEA_acute_burst_duration_mean: CCTE's Neural Acute Assay for Mean Burst Duration, Shafer Lab (AID 2284014)
Description: CCTE_Shafer_MEA_acute assay is conducted using Axion Biosystems 48 well microelectrode array (MEA) plates and Maestro recording system. Each well of the MEA plate contains a grid of 16 microelectrodes embedded in the culture surface. Electrically active cells, such as neurons, can be cultured over the electrodes, and electrical activity in these cells can be recorded extracellularly. The spontaneous firing of neurons is captured from each electrode on a microsecond timescale providing both temporally and spatially precise data. […] The CCTE_Shafer_MEA_acute assay uses primary cultures of rat cortical neurons. As these cultures mature over time, neural networks develop functional activity and form cohesive networks in which electrical activity can be highly coordinated. Baseline 40-minute recordings are made on days post-plating 13 or 15, followed by a secondary 40-minute recording after chemical exposure.CCTE_Shafer_MEA_acute_burst_duration_mean is a component of the CCTE_Shafer_MEA_acute assay. It measures the average time from the first spike (action potential firing) to the last spike in a single-electrode burst (temporally-clustered group of spikes) during a recording in a microelectrode array (MEA) using Axion Biosystems Maestro 768 channel amplifier with the AxIS adaptive spike detector. The recordings before and after chemical treatment are used to calculate a percent change in the mean burst duration in each well.Data from the assay component CCTE_Shafer_MEA_acute_burst_duration_mean was analyzed into 1 assay endpoint. This assay endpoint, CCTE_Shafer_MEA_acute_burst_duration_mean, was analyzed in the negative analysis fitting direction relative to DMSO as the negative control and baseline of activity. Using a type of functional reporter, gain or loss-of-signal activity can be used to understand electrical activity.
Spontaneous activity in the cortical cultures was recorded using an Axion Biosystems Maestro 768 channel amplifier and Axion Integrated Studios (AxIS) v1.8 (or later) software. The amplifier recorded from all channels simultaneously (gain = 1200 x; sampling rate = 12.5 kHz/channel): raw signals were filtered with a Butterworth band-pass filter (300-5000 Hz), which filters out slower local field potentials leaving only fast potentials, i.e., "spikes", arising from extracellular currents associated with action potentials (Pine 2006; Wheeler and Nam 2011). On-line spike detection of filtered signals was conducted with the AxIS adaptive spike detector, using a threshold of 8x the root mean squared (rms) noise on each channel. Any electrodes with rms noise levels greater than 5 uV were grounded (e.g., no data were recorded). Once grounded, an electrode was grounded for the duration of the experiment. All recordings were conducted at 37 C. Wells were deemed usable if on the day of the exposure >/= 10 electrodes were active (defined as >/= 5 spikes/min). On DIV 13 or 15, a minimum of three wells from one cortical culture preparation were treated with each compound (0.03-40 uM). Prior to recording baseline activity, each mwMEA plate was placed in the Maestro at 37 C and allowed to sit for 20 min while firing rates stabilized. Baseline activity (40 min) was recorded before the addition of each compound. An additional 40 min of spontaneous activity was recorded in the presence of each compound. Changes in network parameters relative to baseline were assessed following compound treatment.

Question: Which outcome does the source give for `N#CC(Br)Br` here?
Answer: inactive

Question: For `O=P(OCCCl)(OCCCl)OCCCl`, which outcome is on record?
Answer: inactive

Question: For `O=[N+]([O-])c1ccc(Oc2ccc(Cl)cc2Cl)cc1`, which outcome is on record?
Answer: inactive

Question: For `CCCCCCCCn1sccc1=O`, which AC50 is on record?
Answer: 6.78 µM (active)

Question: With `Cc1cc(N=Nc2ccccc2C)ccc1N` as the compound, how does the outcome read?
Answer: inactive

Question: For `CC(C)(C)C(O)(CCc1ccc(Cl)cc1)Cn1cncn1` (stereo unspecified), which outcome is on record?
Answer: inactive

Question: With `CC(C)COC(=O)c1ccccc1C(=O)OCC(C)C` as the compound, how does the AC50 read?
Answer: 20 µM (active)

Question: Which outcome does the source give for `ClCCOCCCl` here?
Answer: inactive

Question: Which outcome does the source give for `CCN(CC)CCO` here?
Answer: inactive

Question: What does the source list for `CCC[CH2][Sn]([Cl])([CH2]CCC)[CH2]CCC`?
Answer: outcome: inactive; AC50: 0.347 µM (active)

Question: With `Clc1ccc(C(c2ccc(Cl)cc2)C(Cl)Cl)cc1` as the compound, how does the outcome read?
Answer: inactive

Question: With `O=C(N[C@H](c1ccccc1)[C@@H]1CN2CCC1CC2)c1c(Cl)ccc(C(F)(F)F)c1Cl` as the compound, how does the outcome read?
Answer: inactive

Question: Which outcome does the source give for `CCN(CC)N=O` here?
Answer: inactive

Question: For `CCCCCOC(=O)c1ccccc1C(=O)OCCCCC`, which outcome is on record?
Answer: inactive

Question: For `O=[N+]([O-])C(Br)(CO)CO`, which AC50 is on record?
Answer: 30.4 µM (active)

Question: Which outcome does the source give for `O=Cc1ccco1` here?
Answer: inactive

Question: With `CC(C)(OOC(C)(C)c1ccccc1)c1ccccc1` as the compound, how does the outcome read?
Answer: inactive

Question: With `ClC1=C(Cl)C2(Cl)C3C(Cl)C=CC3C1(Cl)C2(Cl)Cl` (stereo unspecified) as the compound, how does the outcome read?
Answer: inactive

Question: With `Clc1ccc(C(c2ccc(Cl)cc2)C(Cl)(Cl)Cl)cc1` as the compound, how does the outcome read?
Answer: inactive

Question: Which outcome does the source give for `CC(C)(O)c1cnn2c(-c3ccc(F)c(-c4c(F)cccc4C#N)c3)cnc2n1` here?
Answer: inactive

Question: For `c1ccc(NNc2ccccc2)cc1`, which outcome is on record?
Answer: inactive

Question: For `CCC(C)c1ccc(O)cc1` (stereo unspecified), which outcome is on record?
Answer: inactive

Question: With `ClC1=C(Cl)[C@]2(Cl)[C@H]3[C@H]([C@@H]4C=C[C@H]3C4)[C@@]1(Cl)C2(Cl)Cl` as the compound, how does the outcome read?
Answer: inactive

Question: With `C[N+](C)(C)CC1CO1` (stereo unspecified) as the compound, how does the outcome read?
Answer: inactive

Question: With `Cc1ccc(N)c(N)c1` as the compound, how does the outcome read?
Answer: inactive

Question: With `O=C(Oc1ccc(Br)cc1)N1CCN2CCC1CC2` as the compound, how does the outcome read?
Answer: inactive

Question: With `c1ccc(N=Nc2ccccc2)cc1` as the compound, how does the outcome read?
Answer: inactive

Question: With `CCCCOC(=O)c1ccccc1C(=O)OCc1ccccc1` as the compound, how does the outcome read?
Answer: inactive

Question: Which AC50 does the source give for `[Cl-].[Cl-].[Hg+2]` here?
Answer: 29.8 µM (active)

Question: Which outcome does the source give for `COC(=O)Nc1nc2ccccc2[nH]1` here?
Answer: inactive

From PubChem BioAssay (EPA / NIEHS)
